# Hits are enriched below; roughly 4.3% of the tested compounds scored in any of these assays.
# BoNT F protease: inhibitors of Botulinum neurotoxin F light chain protease; Multiplex microsphere protease cleavage assay, flow cytometry; inhibition, % at 10 µM; 0.22% of 360,000 active; in the data active means inhibition above about 35%, passing the limit was not always enough; inconclusive means no clear call, values can overlap the other calls; further: plate controls were buffer without enzyme for full effect and enzyme alone for no effect
# PfHsp40 rescue: compounds rescuing yeast from Plasmodium falciparum HSP40 toxicity; S. cerevisiae expressing PfHsp40, growth rescue, ATP luminescence; AID 504582; growth rescue, % at 12.5 µM; 0.68% of 340,000 active; in the data active means growth rescue above about 28%, passing the limit was not always enough; inconclusive means no clear call, values can overlap the other calls;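 further: yeast W303a lacking pdr1 and pdr3 grown in galactose medium; growth measured after three days at 30 °C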
# BoNT-A LC inh2: BoNT A light chain protease inhibition. multiplex microsphere protease substrate cleavage, flow cytometry. inhibition, % at 10 µM. 0.17% of 360,000 active; further: plate controls were buffer without enzyme for full effect and enzyme alone for no effect
# Anthrax LF inh2: inhibitors of Bacillus anthracis lethal factor protease; multiplex microsphere protease cleavage assay, LF; inhibition, % at 10 µM; AID 588501; P15917; 0.12% of 360,000 active; further: plate controls were buffer without enzyme for full effect and enzyme alone for no effect
# Bead autofluor: counter-screen for toxin protease inhibitors: compound fluorescence; AID 624483; 3.1% of 360,000 active; fluorescence intensity (no concentration beside the values); compound autofluorescence counterscreen, microsphere flow cytometry; stronger effect = higher value; in the data active means fluorescence intensity above about 16000; inconclusive means no clear call, values can overlap the other calls
# MazEF act: MazEF (E. coli) toxin RNase activation. P0AE70. FAM/BHQ RNA-DNA oligo cleavage fluorescence, 5 h. activation, % at 20 µM. 0.32% of 350,000 active; in the data active means activation above about 50%
# Target sequence (P0AE70 whole entry, looked up): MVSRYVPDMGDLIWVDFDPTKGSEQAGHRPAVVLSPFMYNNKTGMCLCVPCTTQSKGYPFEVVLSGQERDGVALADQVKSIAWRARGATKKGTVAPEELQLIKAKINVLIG
# The depositor's hits bear a star; ? = inconclusive; · = no result shown; ! = not active in a repeat. Unless noted, no stated cut-off is given here; in the data, active means inhibition above about 30%; inconclusive means no clear call, values can overlap the other calls; inactive means below that.
SMILES,BoNT F protease,PfHsp40 rescue,BoNT-A LC inh2,Anthrax LF inh2,Bead autofluor,MazEF act
Cc1ccc(S(=O)(=O)N2CCCCC2)cc1C(=O)OC(C)C(=O)NC1CCCCC1C (stereo not drawn),17.5,1.0,-1.3,0.6,5302,-1.1
Cc1c(C(=O)N(C)Cc2ccc(OC(F)F)cc2)oc2ccccc12,-6.0,-0.6,-3.4,0.5,7211,-8.0
COc1ccc(-c2cn3c(C)c(C(=O)NC(C)C)sc3n2)cc1,-1.6,0.9,-1.1,-7.9,23094*,1.0
COc1c(F)c(F)c(C(=O)O)c(Nc2ccc(C)cc2)c1F,-5.1,-0.7,-4.9,-1.4,22057*,0.9
CCCNC(=O)Cn1c(=O)/c(=C/c2ccc(-c3cccc([N+](=O)[O-])c3)o2)s/c1=C\C(=O)C(C)(C)C,8.3,-1.2,9.7,8.2,4302,54.2*
CC(OC(=O)c1ccccc1)C(=O)NCc1ccco1 (stereo not drawn),·,-0.6,·,·,·,-0.5
O=C(C[C@H]1C/C=C\C[C@H](Cc2ccc(F)cc2)C(=O)O[C@@H](c2ccccc2)CNC1=O)NCCO,5.5,-1.3,-0.7,3.7,3897,11.0
Cc1nn(C)cc1S(=O)(=O)N1CCN(c2cccc(Cl)c2)CC1,-0.5,0.0,-1.1,-0.3,5987,0.2
O=C(CN1C(=O)COc2ccccc21)NCCCN1CCN(c2ccccc2F)CC1,3.3,-1.2,1.5,-3.0,4068,-6.5
Cc1cc2cc(CN(CCCO)S(=O)(=O)c3cccc4nsnc34)c(=O)[nH]c2cc1C,2.5,-0.1,-0.2,1.5,22386*,8.8
CCOC(=O)c1c(CN2CCN(CCO)CC2)n(C)c2cc(Br)c(OC)cc12,-2.1,-0.7,0.2,-1.0,23678*,0.1
Cc1cccc(N2CCN(S(=O)(=O)c3ccc4c(c3)CCN4C(=O)CCC(=O)O)CC2)c1C,-1.1,-1.1,-1.8,-1.7,24315*,-15.7
Cc1noc(C)c1C(=O)N1CCN(C(=O)c2sc3cc(Cl)ccc3c2Cl)CC1,1.3,1.8,2.4,-8.8,18980*,0.1
O=c1[nH]c(=S)[nH]c2c1C(c1ccc(F)cc1)OC(CCOCc1ccccc1)C2 (stereo not drawn),4.3,·,-0.6,-6.2,5818,·
CCOC(=O)N1CCN(C(=S)NCCOC)CC1,5.6,0.0,4.0,-2.9,18608*,-3.5
COC(=O)Nc1ccc(S(=O)(=O)N(CCO)CCO)cc1,2.2,-1.2,0.9,-0.4,22684*,5.8
COc1ccccc1-c1ncn(Cc2cccc(-c3ccccc3)c2)c1CC(C)C,-8.6,·,-0.7,-10.9,6554,·
O=C(c1cccc(Br)c1)N1CCCC1,1.2,7.0,?,-0.5,23116*,5.4
Nc1nc(CN2CCN(c3ccccc3F)CC2)nc(Nc2ccccc2)n1,-5.7,0.1,-1.9,-1.1,16781*,-11.9
Cc1cccc(C(=O)NCCN2CCCC2)c1,-0.1,0.2,-1.0,-2.5,20070*,-2.1
COC(=O)c1sc(-c2cccs2)cc1NC(=O)/C=C/C(=O)O,-5.2,-1.0,0.1,-6.3,5384,4.1
CC(=O)Oc1ccccc1C(=O)C=Cc1cccc([N+](=O)[O-])c1,-10.2,127.6*,-0.1,-9.1,4005,9.4
Cc1ccccc1OCCN1CCC(Cc2ccccc2)CC1,-11.4,59.1*,0.0,1.4,3691,3.9
Cc1ccc(SCCNC(=O)/C=C/c2ccc([N+](=O)[O-])cc2)cc1,-1.3,6.0,0.0,1.0,2329,-8.6
O=S(CC(O)c1ccccc1)c1ccccc1 (stereo not drawn),-7.4,·,-0.4,0.2,4065,1.3
SMILES,BoNT F protease,PfHsp40 rescue,BoNT-A LC inh2,Anthrax LF inh2,Bead autofluor,MazEF act
CCOCCCNC(=O)CCNC(=O)c1cc(OC)c(OC)c(OC)c1,-2.7,1.5,-1.2,-4.0,20238*,3.3
CC(C)C(=O)Nc1ccc2c(c1)nc1n2CCSC1,6.6,-0.2,1.0,-0.8,16136*,5.0
Cc1cccc(-n2nnnc2SCC(=O)c2cc(C)n(Cc3ccco3)c2C)c1,-0.3,-0.5,?,-0.1,22516*,-25.8
O=C(Nc1c(-c2ccccc2)nc2ccccn12)c1cccc(F)c1,35.8*,-0.1,-0.7,-15.8,3930,2.3
Cn1ccc2c(-c3ccc(C(F)(F)F)cc3)cc3c(c21)C1CCC3O1 (stereo not drawn),6.3,·,0.8,-2.8,5675,·
COc1ccccc1Cc1nc(-c2ccncc2)no1,-3.2,-0.2,0.0,-10.8,4378,2.7
CSC1=N/C(=C\c2ccc(C)s2)C(=O)S1,-1.5,-0.4,0.3,2.5,2328,532.4*
N#Cc1nc(COc2ccc(F)cc2)oc1NCCN1CCOCC1,4.4,0.2,-0.1,-2.6,4219,3.0
NCC12CC3CC(CC(O)(C3)C1)C2,1.9,-1.9,-0.1,-2.8,12747,-2.2
CCN(CC)CC(=O)Nc1cc(N(C)C)nc2ccccc12,?,0.6,1.8,-8.4,?,14.1
O=C(NNc1nc(-c2ccccc2)cs1)c1ccccc1,-3.1,0.7,0.5,-10.8,22139*,11.1
COc1ccc2[nH]cc(S(=O)(=O)c3ccc(C(C)C)cc3)c(=O)c2c1,-0.2,-1.9,0.1,-0.2,4237,16.9
O=c1cccc2n1CC1CC2CN(Cc2cccc(Cl)c2Cl)C1 (stereo not drawn),-1.0,-0.6,-0.3,0.4,20838*,-4.4
N#CCSc1nnc(-c2ccc(S(=O)(=O)N3CCOCC3)cc2)n1CC1CCCO1 (stereo not drawn),-6.0,-1.0,?,-5.6,22267*,-14.6
CC1=CC(=O)N(c2ccc(C)cc2)C1c1ccc(Cl)cc1 (stereo not drawn),0.2,0.7,-0.7,-0.2,1958,5.2
CCOc1cccc(=O)c2c(C)n(Cc3ccco3)c(C)c12,0.9,-0.5,1.5,-1.6,22022*,13.0
Brc1cc(Cc2nnc(-c3ccccc3)o2)c(Br)s1,?,1.2,?,-17.3,3734,-2.5
COc1ccc(-c2noc(C3CCCN(C(=O)c4cccc(C)c4)C3)n2)cc1 (stereo not drawn),?,-0.3,-3.3,-11.8,4215,-5.3
CCN1C(=O)/C(=C2\SC(=S)N(CCCOC)C2=O)c2ccccc21,0.3,0.4,3.9,5.3,3551,-9.1
Cc1ccc(N2CCN(S(=O)(=O)c3c(C)nc4sccn4c3=O)CC2C)cc1 (stereo not drawn),-0.4,·,0.1,1.9,5216,·
Fc1ccc2c(c1)C1C=CCC1C(c1cc3c(cc1Br)OCO3)N2 (stereo not drawn),6.2,1.4,?,-8.8,19890*,-7.5
O=C(c1ccccc1F)c1cn(Cc2ccccc2)c2ccccc12,0.0,0.0,-0.1,-2.4,22262*,-6.8
O=S(=O)(c1ccc(F)cc1)N1CCCC1,·,37.0*,·,·,·,9.7
CSCC[C@H](NC(=O)OC(C)(C)C)C(=O)N1CCC(C(=O)N[C@H](C(=O)O)C(C)C)CC1,-5.2,-1.3,-0.9,-0.8,10667,4.4
c1ccc(CN2CCN(Cc3c[nH]c4ccccc34)CC2)cc1,?,2.0,-1.1,16.0,3861,3.0

# Source: PubChem (several laboratories)
